The list is not random: actives were taken first. Their share in the collection is about 12%.
HP1b chromo inh: HP1-beta chromodomain-methylated histone interaction inhibition | P83916 | AlphaScreen HP1-beta / biotin-H3K9me3 peptide binding | Potency, µM (titrated, usually from 114 µM), without a hit: at the highest dose activity change, negative = inhibition, usual class: inhibitors | 390,000 tested, 0.56% active; note: nearly all actives have a fitted effect of over 70% in size
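AlphaScreen: HP1-beta (50 nM) preformed 30 min with biotin-H3(1-18)K9me3 peptide (50 nM) in PBS pH 7.4, 0.01% Tween-20. Compound added for 30 min at RT, then streptavidin donor/nickel chelate acceptor beads (10 ug/mL) for 30 min.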
G9a inh: inhibitors of human histone lysine methyltransferase G9a; 350,000 tested, 8.8% active; Q96KQ7; Potency, µM (doses to about 102 µM), for the others: top-dose activity, negative = inhibition, usual class: inhibitors; AID 504332; G9a H3K9 monomethylation, AlphaScreen, 2 h; note: % is set by controls: 0 for no effect and ±100 for the full control effect; nearly all actives have a fitted effect of over 75% in size
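G9a (20 nM) preincubated 15 min RT with compounds, then 500 nM biotinylated H3K9 peptide and 20 uM SAM added; 2 h RT reaction. Monomethyl-H3K9 product detected by AlphaScreen with anti-H3K9me1 antibody, streptavidin donor and anti-rabbit IgG acceptor beads.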
Sfp PPTase inh: blocks B. subtilis Sfp PPTase activity; Q9F4F7; Biochemical Sfp PPTase activity, qHTS; Potency, µM, for inactives: largest response in the series, negative = inhibition, hits mostly inhibitors; 310,000 tested, 3.5% active; AID 1490;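 note: the enzyme is Sfp with the accession as filed and its product quenches rhodamine fluorescence; 0% = enzyme reaction without inhibitor and -100% = no enzyme wells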
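Fluorescence-quenching assay with 15 nM Sfp, 5 uM rhodamine-CoA and 12.5 uM BHQ-2-labelled ybbR peptide in pH 7.6 Hepes/MgCl2 buffer. Enzyme was pre-incubated with compound for 15 min at room temperature. Rate was taken from the 30-min fluorescence change (525/598 nm).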
BAZ2B block: blocks human BAZ2B. Q9UIF8. AlphaScreen BAZ2B-H3K14Ac peptide displacement. Potency, µM (highest dose often 114 µM), inactives show top-dose activity change, negative = inhibition, most hits filed as inhibitors. 360,000 tested, 4.4% active; note: % is set by controls: 0 for no effect and ±100 for the full control effect; nearly all actives have a fitted effect of over 60% in size
Target sequence (Q9UIF8 whole entry, looked up): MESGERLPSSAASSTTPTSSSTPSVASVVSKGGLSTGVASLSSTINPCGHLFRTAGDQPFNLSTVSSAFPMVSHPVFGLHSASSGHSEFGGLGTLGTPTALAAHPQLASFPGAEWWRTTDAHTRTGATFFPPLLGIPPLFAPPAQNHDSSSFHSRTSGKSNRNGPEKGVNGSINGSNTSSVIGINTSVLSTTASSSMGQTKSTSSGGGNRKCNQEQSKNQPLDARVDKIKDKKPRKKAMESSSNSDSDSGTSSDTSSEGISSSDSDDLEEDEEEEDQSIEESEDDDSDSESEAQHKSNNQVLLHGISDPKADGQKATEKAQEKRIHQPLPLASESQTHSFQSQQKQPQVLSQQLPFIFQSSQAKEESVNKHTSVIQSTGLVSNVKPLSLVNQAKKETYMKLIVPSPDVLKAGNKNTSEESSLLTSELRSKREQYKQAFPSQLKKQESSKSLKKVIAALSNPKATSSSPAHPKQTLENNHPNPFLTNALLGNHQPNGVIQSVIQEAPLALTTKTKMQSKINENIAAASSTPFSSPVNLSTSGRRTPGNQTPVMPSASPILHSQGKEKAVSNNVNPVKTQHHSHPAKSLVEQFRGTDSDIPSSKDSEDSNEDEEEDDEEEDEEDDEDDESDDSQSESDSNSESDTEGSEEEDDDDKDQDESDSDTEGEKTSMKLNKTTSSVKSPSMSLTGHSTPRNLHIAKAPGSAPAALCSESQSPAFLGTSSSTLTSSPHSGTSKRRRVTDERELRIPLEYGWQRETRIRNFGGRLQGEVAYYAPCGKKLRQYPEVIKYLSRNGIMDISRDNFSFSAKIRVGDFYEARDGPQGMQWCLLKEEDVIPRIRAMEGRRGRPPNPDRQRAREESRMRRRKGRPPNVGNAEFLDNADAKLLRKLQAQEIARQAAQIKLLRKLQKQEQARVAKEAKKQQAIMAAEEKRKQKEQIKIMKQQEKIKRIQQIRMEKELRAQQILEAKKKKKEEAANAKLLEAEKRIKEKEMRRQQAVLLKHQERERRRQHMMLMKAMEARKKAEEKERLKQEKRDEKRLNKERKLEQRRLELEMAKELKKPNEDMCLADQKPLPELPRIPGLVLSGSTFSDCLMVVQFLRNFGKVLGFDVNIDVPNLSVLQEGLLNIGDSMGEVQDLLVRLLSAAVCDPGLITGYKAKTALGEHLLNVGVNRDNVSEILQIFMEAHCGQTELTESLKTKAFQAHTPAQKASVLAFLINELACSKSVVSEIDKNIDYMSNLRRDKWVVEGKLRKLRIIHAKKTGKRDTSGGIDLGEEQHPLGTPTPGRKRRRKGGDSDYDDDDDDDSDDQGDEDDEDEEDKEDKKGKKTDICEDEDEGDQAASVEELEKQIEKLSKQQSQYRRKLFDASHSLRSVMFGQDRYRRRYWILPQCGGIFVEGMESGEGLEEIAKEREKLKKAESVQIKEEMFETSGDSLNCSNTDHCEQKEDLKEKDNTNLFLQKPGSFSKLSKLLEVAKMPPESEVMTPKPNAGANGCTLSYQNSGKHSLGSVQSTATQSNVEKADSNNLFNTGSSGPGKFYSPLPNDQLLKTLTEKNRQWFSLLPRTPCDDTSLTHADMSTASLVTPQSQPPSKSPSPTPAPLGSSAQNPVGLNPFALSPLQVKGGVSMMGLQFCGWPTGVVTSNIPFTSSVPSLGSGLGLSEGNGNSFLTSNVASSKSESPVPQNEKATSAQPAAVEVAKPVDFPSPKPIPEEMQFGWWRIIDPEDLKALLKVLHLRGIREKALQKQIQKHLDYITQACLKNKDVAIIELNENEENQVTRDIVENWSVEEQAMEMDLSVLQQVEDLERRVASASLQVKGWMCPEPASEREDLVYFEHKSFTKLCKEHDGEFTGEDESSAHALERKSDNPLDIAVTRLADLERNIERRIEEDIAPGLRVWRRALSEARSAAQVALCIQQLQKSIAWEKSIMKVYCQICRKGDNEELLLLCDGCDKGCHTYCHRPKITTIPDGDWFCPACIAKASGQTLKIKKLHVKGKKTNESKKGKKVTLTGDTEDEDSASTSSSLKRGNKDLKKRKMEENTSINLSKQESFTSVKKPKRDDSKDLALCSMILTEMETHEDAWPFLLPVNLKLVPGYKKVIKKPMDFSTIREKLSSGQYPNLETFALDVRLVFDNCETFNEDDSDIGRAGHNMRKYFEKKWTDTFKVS
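AlphaScreen displacement of biotin-H3(5-23)K14Ac peptide (50 nM final) from BAZ2B (50 nM final) in PBS pH 7.4, 0.01% Tween-20; complex preformed 30 min RT, then compounds (top 110 uM) 30 min RT, beads 20 min dark.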
JMJD2A Tudor: inhibitors of human JMJD2A Tudor domain. AlphaScreen JMJD2A-Tudor / H3K4me3 peptide binding. 390,000 tested, 4.4% active. Potency, µM (highest dose often 114 µM), without a hit: at the top dose activity change, negative = inhibition, actives largely listed as inhibitors; note: % is set by controls: 0 for no effect and ±100 for the full control effect; nearly all actives have a fitted effect of over 50% in size
PLK1 PBD block: blocks phosphopeptide binding to human PLK1 polo-box domain; P53350; Plk1 PBD binding of FITC phosphopeptide, fluorescence polarization; Potency, µM, for inactives: max response, negative = inhibition, most hits filed as inhibitors; 360,000 tested, 2.8% active; note: series mostly up to about 57 µM; % is set by controls: 0 for no effect and ±100 for the full control effect; nearly all actives have a fitted effect of over 65% in size
TbPYK inh: Trypanosoma brucei pyruvate kinase inhibition, cherry-pick confirmation; shares compounds with PLK1 PBD block; recombinant TbPYK, Kinase-Glo ATP luminescence; Potency, µM (doses to about 76.9 µM), without a hit: top-dose activity change, negative = inhibition, usual class: inhibitors; 890 tested, 67% active; AID 720569; note: % is set by controls: 0 for no effect and ±100 for the full control effect; nearly all actives have a fitted effect of over 70% in size
TbPYK orthogonal: orthogonal confirmation of Trypanosoma brucei pyruvate kinase inhibitors. shares compounds with PLK1 PBD block. recombinant TbPYK, ADP-Glo luminescence, 60 min. Potency, µM (titrated, usually from 76.9 µM), inactives show at the top dose activity change, negative = inhibition, usual class: inhibitors. 890 tested, 62% active. AID 720584; note: % is set by controls: 0 for no effect and ±100 for the full control effect; nearly all actives have a fitted effect of over 75% in size
* marks the source's active call; other numbers are inactive results; [ ] = remark or other dose. Calls come from the whole dose curve; as a rule, active = well fitted curve in the direction sought with a large enough effect; inconclusive = small, poorly fitted or top-dose-only effect, or another doubt; inactive = no such curve, though single readings can be large; an effect the other way counts as inactive or inconclusive. Potency is the fitted concentration of half-maximal effect.

For NS(=O)(=O)c1ccc(-c2ccc(C=C3C(=O)NC(=O)NC3=O)o2)cc1 the results were HP1b chromo inh 12%, G9a inh 10µM*, Sfp PPTase inh 14µM*, BAZ2B block -34%, JMJD2A Tudor inconclusive, PLK1 PBD block 2.7µM*, TbPYK inh 1.8µM* and TbPYK orthogonal 6.3µM*.
C=C1CC2C(CC[C@]3(C)C(=O)CCC23)[C@]2(C)C=CC(=O)C=C12 (some centres not stated) was read as G9a inh 21%[59 µM] and Sfp PPTase inh 5%.
`C[C@H](CO)N1C[C@H](C)[C@@H](CN(C)C(=O)Nc2ccccc2)Oc2c(NS(=O)(=O)c3ccc(F)cc3)cccc2C1=O` gave HP1b chromo inh 48%, JMJD2A Tudor -6% and PLK1 PBD block -15%.
`O=C(O)c1ccccc1-c1ccc(C=C2C(=O)N(c3ccccc3)C(=S)N(c3ccccc3)C2=O)o1` gave HP1b chromo inh -17%, G9a inh 18%[0.501 µM], Sfp PPTase inh 50µM*, BAZ2B block 71µM*, JMJD2A Tudor 50µM*, PLK1 PBD block 2.7µM*, TbPYK inh 32µM* and TbPYK orthogonal 40µM*.
`CN1C(=O)N(C)C(=O)C2(Sc3ccccc3C2=O)C1=O` gave HP1b chromo inh 8%, G9a inh inconclusive, Sfp PPTase inh inconclusive, BAZ2B block -34%, JMJD2A Tudor inconclusive, PLK1 PBD block 5.3µM*, TbPYK inh 5µM* and TbPYK orthogonal inconclusive.
`Cc1ccc(CNC(=O)c2ccc(CSc3nc4ccncc4n3Cc3ccc(C)cc3)cc2)cc1` gave HP1b chromo inh 44%, G9a inh 20%[59 µM], BAZ2B block 10% and JMJD2A Tudor -17%.
Screening Cn1cccc1/C=C1/C(=O)NC(=S)N(Cc2ccc(F)cc2)C1=O returned HP1b chromo inh 35µM*, G9a inh 10µM*, Sfp PPTase inh inconclusive, BAZ2B block 25µM*, JMJD2A Tudor 45µM*, PLK1 PBD block 0.67µM*, TbPYK inh 3.5µM* and TbPYK orthogonal inconclusive.
Screening CCOC(=O)c1c(/N=C/C2C(=O)NC(=S)NC2=O)sc2c1CCC2 returned HP1b chromo inh 40%, G9a inh inconclusive, Sfp PPTase inh 13µM*, BAZ2B block -19%, JMJD2A Tudor 50µM*, PLK1 PBD block 23%, TbPYK inh inconclusive and TbPYK orthogonal inconclusive.
For CNS(=O)(=O)c1ccc(-c2ccc(C=C3C(=O)NC(=O)NC3=O)o2)cc1 the results were HP1b chromo inh 72%, G9a inh 8.9µM*, Sfp PPTase inh 35µM*, BAZ2B block inconclusive, JMJD2A Tudor -25%, PLK1 PBD block 2.1µM*, TbPYK inh 2.8µM* and TbPYK orthogonal 10µM*.
For O=c1[nH]c(=S)n(C2CC2)c(O)c1C=NCCN1CCOCC1 the results were HP1b chromo inh 17%, G9a inh 2%, Sfp PPTase inh -7%, BAZ2B block 3%, JMJD2A Tudor -13% and PLK1 PBD block -2%.
For CCOC(=O)c1c(C)n(Cc2ccc(F)cc2)c2ccc(O)cc12 the results were HP1b chromo inh -2%, G9a inh -18%[12.7 µM], Sfp PPTase inh 22µM*, BAZ2B block -32%, JMJD2A Tudor inconclusive, PLK1 PBD block -14%, TbPYK inh inconclusive and TbPYK orthogonal 18µM*.
For CN1C(=O)C(=Cc2ccccc2Oc2ccc(Cl)c(F)c2)C(=O)N(C)C1=O the results were HP1b chromo inh 132%, G9a inh -21%, Sfp PPTase inh 56µM*, BAZ2B block 19%, JMJD2A Tudor 10%, PLK1 PBD block 4.2µM*, TbPYK inh inconclusive and TbPYK orthogonal -26%.
For C=CCC1C(=O)NC(=S)NC1=O the results were HP1b chromo inh -19%, G9a inh 8.9µM*, Sfp PPTase inh 50µM*, BAZ2B block 6%, JMJD2A Tudor 89µM*, PLK1 PBD block 30µM*, TbPYK inh 0.56µM* and TbPYK orthogonal 1.8µM*.
C=CCN1C[C@H](C)N([C@H](c2ccc(C(=O)N(CC)CC)cc2)c2cccc(O)c2)C[C@H]1C was read as Sfp PPTase inh -5%.

High-throughput results from PubChem.
